Laboratory results from PubChem BioAssay AID1159580 (chemical genetic matrix, 2015).
Out of some 5,500 compounds screened, about 2,000 (36%) were called active. Another 18% or so got no clear call; they are omitted. Rule as the data show it: active = normalized growth mostly below about 0.91 (no sharp cut-off); inconclusive = no clear call, values can overlap the other calls; inactive = mostly above about 0.92. Some of the results follow.

Assay: chemical genetic growth profiling, strain panel (AID 1159580);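 also: tested at 20 µM; growth read once vehicle control cultures reached saturation at 30 °C; 1 = growth at the plate median or of vehicle wells; lower values mean less growth of the strain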
Details: growth OD

Measured: normalized growth

CC(=O)N[C@@H](CC(C)C)C(=O)O
inactive: S. cerevisiae deletion strains, locus YJR066W, strain TOR1, active compounds read low 1.02 | S. cerevisiae deletion strains, locus YJR075W, strain HOC1, active compounds read low 0.992 | S. cerevisiae deletion strains, locus YKL009W, strain mrt4, active compounds read low 0.962 | S. cerevisiae deletion strains, locus YKL068W, active compounds read low 0.977 | S. cerevisiae deletion strains, locus YKL085W, strain MDH1 (second series), active compounds read low 0.972 | S. cerevisiae deletion strains, locus YKL085W, strain MDH1, active compounds read low 0.972 | S. cerevisiae deletion strains, locus YKL160W, strain elf1, active compounds read low 0.977 | S. cerevisiae deletion strains, locus YKL190W, strain CNB1, active compounds read low 0.987 | S. cerevisiae deletion strains, locus YKR001C, strain vps1, active compounds read low 1 | S. cerevisiae deletion strains, locus YKR026C, strain gcn3, active compounds read low 0.979 | S. cerevisiae deletion strains, locus YKR091W, strain srl3, active compounds read low 1 | S. cerevisiae deletion strains, locus YLL001W, strain dnm1, active compounds read low 0.944 | S. cerevisiae deletion strains, locus YLL026W, active compounds read low 0.985 | S. cerevisiae deletion strains, locus YLL041C, strain sdh2, active compounds read low 0.995 | S. cerevisiae deletion strains, locus YLR027C, strain aat2, active compounds read low 0.992 | S. cerevisiae deletion strains, locus YLR039C, strain RIC1, active compounds read low 0.958 | S. cerevisiae deletion strains, locus YLR058C, strain SHM2, active compounds read low 0.989 | S. cerevisiae deletion strains, locus YLR102C, strain apc9, active compounds read low 0.988 | S. cerevisiae deletion strains, locus YLR113W, strain HOG1, active compounds read low 1.05 | S. cerevisiae deletion strains, locus YLR221C, strain rsa3, active compounds read low 1 | S. cerevisiae deletion strains, locus YLR258W, strain gsy2, active compounds read low 0.997 | S. cerevisiae deletion strains, locus YLR262C, strain YPT6 (second series), active compounds read low 0.983 | S. cerevisiae deletion strains, locus YLR262C, strain YPT6, active compounds read low 0.954 | S. cerevisiae deletion strains, locus YLR268W, strain sec22, active compounds read low 0.985 | S. cerevisiae deletion strains, locus YLR320W, strain mms22, active compounds read low 1.02 | S. cerevisiae deletion strains, locus YLR330W, strain CHS5, active compounds read low 0.972 | S. cerevisiae deletion strains, locus YLR342W, strain FKS1 (second series), active compounds read low 0.973 | S. cerevisiae deletion strains, locus YLR342W, strain FKS1, active compounds read low 0.984 | S. cerevisiae deletion strains, locus YLR357W, strain rsc2, active compounds read low 0.99 | S. cerevisiae deletion strains, locus YLR370C, strain arc18, active compounds read low 0.982 | S. cerevisiae deletion strains, locus YLR371W, strain rom2, active compounds read low 0.982 | S. cerevisiae deletion strains, locus YLR384C, strain iki3, active compounds read low 0.976 | S. cerevisiae deletion strains, locus YLR418C, strain cdc73, active compounds read low 0.978 | S. cerevisiae deletion strains, locus YML016C, strain PPZ1, active compounds read low 0.992 | S. cerevisiae deletion strains, locus YML032C, strain rad52, active compounds read low 1 | S. cerevisiae deletion strains, locus YML120C, strain ndi1, active compounds read low 0.976 | S. cerevisiae deletion strains, locus YML124C, strain tub3, active compounds read low 0.995 | S. cerevisiae deletion strains, locus YMR058W, strain fet3, active compounds read low 0.982 | S. cerevisiae deletion strains, locus YMR078C, strain ctf18, active compounds read low 0.984 | S. cerevisiae deletion strains, locus YMR125W, strain sto1, active compounds read low 0.994 | S. cerevisiae deletion strains, locus YMR129W, active compounds read low 0.998 | S. cerevisiae deletion strains, locus YMR205C, strain PFK2, active compounds read low 0.992 | S. cerevisiae deletion strains, locus YMR223W, strain ubp8, active compounds read low 0.968 | S. cerevisiae deletion strains, locus YMR231W, strain pep5, active compounds read low 0.991 | S. cerevisiae deletion strains, locus YMR263W, strain SAP30, active compounds read low 0.998 | S. cerevisiae deletion strains, locus YMR307W, strain GAS1, active compounds read low 0.982 | S. cerevisiae deletion strains, locus YNL067W, strain RPL9B, active compounds read low 1.03 | S. cerevisiae deletion strains, locus YNL071W, strain lat1, active compounds read low 1.01 | S. cerevisiae deletion strains, locus YNL183C, strain NPR1, active compounds read low 0.958 | S. cerevisiae deletion strains, locus YNL209W, strain ssb2, active compounds read low 0.99 | S. cerevisiae deletion strains, locus YNL233W, strain BNI4, active compounds read low 1.04 | S. cerevisiae deletion strains, locus YNL248C, strain rpa49, active compounds read low 0.989 | S. cerevisiae deletion strains, locus YNL250W, strain rad50, active compounds read low 0.96 | S. cerevisiae deletion strains, locus YNL271C, strain bni1, active compounds read low 0.979 | S. cerevisiae deletion strains, locus YNL298W, strain CLA4, active compounds read low 0.976 | S. cerevisiae deletion strains, locus YNL307C, strain MCK1, active compounds read low 0.991 | S. cerevisiae deletion strains, locus YNL322C, strain KRE1 (second series), active compounds read low 0.991 | S. cerevisiae deletion strains, locus YNR049C, strain mso1, active compounds read low 0.988 | S. cerevisiae deletion strains, locus YNR052C, strain pop2, active compounds read low 0.986 | S. cerevisiae deletion strains, locus YOL006C, strain TOP1, active compounds read low 1.1 | S. cerevisiae deletion strains, locus YOL012C, strain htz1 1.43 | S. cerevisiae deletion strains, locus YOL147C, strain pex11, active compounds read low 0.98 | S. cerevisiae deletion strains, locus YOR001W, strain rrp6, active compounds read low 0.971 | S. cerevisiae deletion strains, locus YOR061W, strain CKA2, active compounds read low 0.986 | S. cerevisiae deletion strains, locus YOR069W, strain VPS5, active compounds read low 0.982 | S. cerevisiae deletion strains, locus YOR070C, strain gyp1, active compounds read low 1 | S. cerevisiae deletion strains, locus YOR080W, strain dia2, active compounds read low 0.982 | S. cerevisiae deletion strains, locus YOR083W, strain WHI5, active compounds read low 0.976 | S. cerevisiae deletion strains, locus YOR106W, strain vam3, active compounds read low 0.974 | S. cerevisiae deletion strains, locus YOR136W, strain idh2, active compounds read low 0.992 | S. cerevisiae deletion strains, locus YOR144C, strain elg1, active compounds read low 0.996 | S. cerevisiae deletion strains, locus YOR184W, strain ser1, active compounds read low 0.983 | S. cerevisiae deletion strains, locus YOR231W, strain MKK1, active compounds read low 1.02 | S. cerevisiae deletion strains, locus YOR265W, strain rbl2, active compounds read low 0.998 | S. cerevisiae deletion strains, locus YOR270C, strain vph1, active compounds read low 0.996 | S. cerevisiae deletion strains, locus YOR290C, strain snf2, active compounds read low 1.01 | S. cerevisiae deletion strains, locus YOR316C, strain cot1, active compounds read low 1 | S. cerevisiae deletion strains, locus YPL051W, strain arl3, active compounds read low 0.992 | S. cerevisiae deletion strains, locus YPL078C, strain atp4, active compounds read low 0.955 | S. cerevisiae deletion strains, locus YPL106C, strain sse1, active compounds read low 0.994 | S. cerevisiae deletion strains, locus YPL240C, strain hsp82, active compounds read low 0.979 | S. cerevisiae deletion strains, locus YPL256C, strain CLN2, active compounds read low 1.04 | S. cerevisiae deletion strains, locus YPR119W, strain clb2, active compounds read low 0.99 | S. cerevisiae deletion strains, locus YPR141C, strain kar3, active compounds read low 0.974 | S. cerevisiae deletion strains, locus YPR163C, strain tif3, active compounds read low 0.977 | S. cerevisiae deletion strains, locus YPR167C, strain met16, active compounds read low 0.985 | S. cerevisiae deletion strains, strain wtn01, active compounds read low 0.991 | S. cerevisiae strains, strain wild type, active compounds read low 0.999
